This is a sample that favours compounds with a hit; in the whole collection about 6.3% have one here.
Spn DPM-DC inh: S. pneumoniae DPM-DC inhibitors, primary screen, biochemical, PK/LDH-coupled NADH fluorescence | diphosphomevalonate decarboxylase (Streptococcus pneumoniae D39) | purified DPM-DC | calls only at 10 µM | hit rate 0.49% among 65,000 | AID 556, 2006;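 active = the 320 compounds with the highest percent inhibition in the single-dose primary screen, excluding strongly autofluorescent ones, cut at about 32% in these data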;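 note: kinetic rate of NADH fluorescence loss reporting ADP formed by the decarboxylase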
Abs 340nm: compound light absorbance at 340 nm, profiling panel, artefact control, biochemical, MLSMR library, data from PS, PMK, MK assays | compound absorbance at 340 nm, fold over control | fold change at 10 µM | 65,000 tested, under 10 active | AID 708, 2007;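 active = at 10 µM dose, initial 340 nm absorbance at least 2 fold that of control wells; inactive = change under 2 fold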;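 note: initial absorbance extrapolated from kinetic A340 decline of NADH oxidation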
PMK inhibit: S. pneumoniae PMK inhibitors, primary screen, biochemical, mevalonate pathway, pilot trial included. purified PMK, PK/LDH-coupled NADH absorbance 340 nm. inhibition, % at 10 µM. hit rate 0.49% among 65,000. phosphomevalonate kinase (Streptococcus pneumoniae D39);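 active = top-ranked compounds by inhibition in the single 10 µM screen, taking a fixed number of the strongest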
Fluor 339 460: intrinsic fluorescence of library compounds, ex339/em460 – biochemical, MLSMR library, data from DPM-DC assay, artefact control, profiling panel; compound autofluorescence, ex339/em460 nm, NADH buffer; hits give high values; 1 = no-compound wells, NADH background; fluorescence fold increase at 10 µM; hit rate 5.5% among 65,000; AID 709, 2007;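 active = at 10 µM, mean starting fluorescence two-fold or more over control wells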;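 note: signal is the first read of a kinetic run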
Spn MK inh: S. pneumoniae MK inhibitors, primary screen, biochemical, PK/LDH-coupled NADH absorbance | purified MK, PK/LDH-coupled NADH absorbance 340 nm | inhibition, % at 10 µM | hit rate 0.48% among 65,000 | mevalonate kinase [Streptococcus pneumoniae D39];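 active = ranked among the strongest by inhibition in the single 10 µM screen, a fixed top-ranked set picked for dose follow-up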
NADH coupling: inhibitors of PK/LDH coupling enzymes, profiling panel, artefact control, biochemical, MLSMR library. coupled PK/LDH NADH assays, four targets. IC50, µM (series often up to 10 µM). hit rate 0.02% among 65,000. AID 774, 2007;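 active = single-dose screening hits from any of four coupled enzyme assays that gave an IC50 when retested across doses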;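 note: the DPM-DC format reads NADH fluorescence rather than 340 nm absorbance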
Numbers stand for hits; - = inactive; . = no result shown; + = active, no number.

SMILES	Spn DPM-DC inh	Abs 340nm	PMK inhibit	Fluor 339 460	Spn MK inh	NADH coupling
COCCNC(=O)C(c1ccc(C)o1)N(Cc1ccc(OC)cc1)C(=O)Cn1nnc2ccccc21 (configuration not stated)	-	-	25	-	-	-
Cc1cc(OCC(=O)N2CCCC2)ccc1Cl	-	-	-	-	-	-
COc1ccc(OC)c(NC(=O)C2CCCN2C(=O)C2CCC(C)CC2)c1 (configuration not stated)	-	-	-	-	-	-
COc1ccc(-c2csc(N3CCN(C(=O)c4ccco4)CC3)n2)cc1	-	-	-	-	-	-
Cn1c(=O)c2[nH]c(N3CCOCC3)nc2n(-c2ccccc2)c1=O	-	-	-	-	-	-
CC(=O)Nc1nc2n(n1)C(c1ccccc1)C=C(c1ccccc1)N2 (configuration not stated)	-	-	-	-	-	-
O=C(Nc1sc2c(c1C(=O)NCc1ccco1)CCCC2)c1ccc2c(c1)OCO2	.	-	-	2.9	-	-
Cc1cc2oc(=O)cc(C)c2c(=O)o1	-	-	-	-	-	-
CCOC(=O)c1c(C)oc2ccc(O)c(CN3CCCCC3)c12	-	-	-	-	-	-
c1ccc(-c2nn3c(-c4ccncc4)nnc3s2)nc1	-	-	-	-	-	-
O=C(CSc1nc2ccccc2n1-c1ccccc1)NCC1CCCO1 (configuration not stated)	-	-	-	-	-	-
Cc1nc2c(c(=O)n1CCC(C)C)c1nc3ccccc3nc1n2Cc1ccc2c(c1)OCO2	-	-	-	-	-	-
COCc1cc(C)nc(N2CCOCC2)c1C#N	.	-	-	2.1	-	-
COCCNC(=O)c1cnn2c(C(F)(F)F)cc(-c3ccc4c(c3)OCO4)nc12	+	-	-	2.5	-	-
OCCN1CCOCCN(CCO)CCOCC1	-	-	-	-	-	-
CCOC(=O)C1CCCN(Cc2ccccc2C)C1 (configuration not stated)	-	-	-	-	42	-
CC1Cc2nc(SCC(=O)NCc3ccco3)n(Cc3ccccc3)c(=O)c2S1 (configuration not stated)	-	-	-	-	-	-
CCCCc1nc(N2CCOCC2)c(C#N)c2c1CCCC2	-	-	-	-	-	-
COC(=O)c1ccc2c(c1)N(C)CCS2	.	-	-	2.09	-	-
COc1ccc(N2CC(O)=C(c3nc4ccccc4s3)C2=N)c(OC)c1	-	-	-	-	-	-
O=C(O)C(Oc1ccc2c3c(c(=O)oc2c1)CCC3)c1ccccc1 (configuration not stated)	.	-	-	3.68	-	-
COC(C(=O)Nc1cccc(F)c1)c1ccccc1 (configuration not stated)	-	-	-	-	-	-
CCOC(=O)c1cnc(SCC(=O)N2CCN(C(=O)c3ccco3)CC2)nc1N	-	-	25	-	-	-
CC(=O)c1cccc(NC(=O)C2CCCC2)c1	-	-	-	-	-	-
CCCCn1c(SCC(=O)NCc2ccccc2)nc2ccc(N3CCOCC3)cc2c1=O	-	-	-	2.2	-	-
COc1ccc(CCNCc2csc3nc4ccccc4n23)cc1OC	-	-	-	-	-	-
COCCn1nnnc1C(C(C)C)N(Cc1cccnc1)Cc1cc2cc(OC)ccc2[nH]c1=O (configuration not stated)	-	-	-	2.4	-	-
CCCCN(C)C(=O)CCCCn1c(=O)[nH]c2cc(OCC)c(OCC)cc2c1=O	-	-	-	2.2	-	-
COC(=O)c1c(NC(=O)c2ccco2)sc(C(=O)Nc2ccc(F)cc2)c1C	.	-	-	3.89	-	-

Screening results (PubChem BioAssay)
